Screens: PubChem BioAssay, several laboratories
This is a sample that favours compounds with a hit; in the whole collection about 11% have one here.
WT yeast gro inh = growth inhibition of WT yeast, mitochondrial fusion screen. mitochondrial fusion phenotypic screen, WT strain. inhibition, % at 10 µM. actives 2.1% (n = 190,000); in the data active means inhibition above about 58%; tested in S. cerevisiae
Autophagy mod = modulators of autophagy; MEF GFP-LC3 puncta imaging; test concentration mostly 10 µM; calls only at 10 µM (by protocol); actives 0.98% (n = 190,000); AID 463193;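 active means percentage of spot-positive cells more than 3 SD above its plate mean, without a fluorescence outlier flag or 80% toxicity; inconclusive means no clear call, values can overlap the other calls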;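 further: spot-positive cell cutoff set from DMSO-treated cells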
Insulin prom inh = TRM-6 insulin promoter activity inhibition | AID 1273 | actives 0.9% (n = 130,000) | TRM-6 cells (human fetal islet line), insulin promoter-eGFP reporter, imaging; reporter expression induced with tamoxifen | inhibition, % at 2 µM;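 active means inhibition above the mean plus 3 SD, with well images judged a real hit on visual review, cut at about 60% in these data, passing the limit was not always enough; inconclusive means inhibition over the cutoff but images rejected on review; inactive means inhibition not above the cutoff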
Insulin prom up = MIN6 insulin promoter up-regulation; MIN6 insulin promoter-GFP reporter, high-content imaging; hits give high values; z-score at 5 µM; actives 0.3% (n = 190,000); AID 1625;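 active means z-score above 3 at 5 µM with at least 500 cells counted in the well; inconclusive means wells under 500 cells, flagged as cytotoxic or low count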
L major viab = Leishmania major promastigote growth inhibition; AID 1063; inhibition, % at 10 µM; actives 9% (n = 200,000); Leishmania major promastigotes, resazurin fluorescence viability; in the data active means inhibition above about 50%;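 further: promastigotes grown with compound for 44 hours at 28 °C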
An asterisk follows results filed as active.

Screening COc1ccc(CC(=O)NNS(=O)(=O)c2ccccc2)cc1OC returned WT yeast gro inh 1.0, Autophagy mod inactive, Insulin prom inh -57.1, Insulin prom up 0.35 and L major viab -9.3.
Screening O=C(N/N=C\C=C\c1ccc2c(c1)OCO2)c1cccnc1 returned WT yeast gro inh -9.4, Autophagy mod inactive, Insulin prom inh -42.4, Insulin prom up -0.31 and L major viab 2.5.
For COCCCN1C(=O)c2ccccc2C1C(=O)NC1CCCCCC1 (stereo not given) the results were WT yeast gro inh -1.1, Autophagy mod inactive, Insulin prom inh -72.2, Insulin prom up 0.66 and L major viab -3.0.
For CC(=O)Nc1ccc(OCC(O)Cn2ccnc2)cc1 (stereo not given) the results were WT yeast gro inh -13.4, Autophagy mod inactive, Insulin prom inh 0.0, Insulin prom up 0.78 and L major viab -4.9.
Screening c1ccc(COc2ccccc2CNC2CCCC2)cc1 returned WT yeast gro inh 7.2, Autophagy mod inactive, Insulin prom inh -31.6, Insulin prom up -0.82 and L major viab 70.3*.
Screening CC(=O)NC1(c2nnnn2CCOC(=O)Nc2ccc(Cl)cc2)CCCC1 returned WT yeast gro inh 15.3, Autophagy mod inactive and L major viab -5.4.
CCc1nc(SCC(=O)N2c3ccccc3CC2C)c2c(C)c(C)sc2n1 (stereo not given) was read as WT yeast gro inh 26.4, Autophagy mod inactive, Insulin prom inh -13.3, Insulin prom up 1.74 and L major viab 4.9.
Cc1ccc(SCC2=NN(c3nc(C)cc(C)n3)C(=O)C2)cc1 was read as WT yeast gro inh -9.8, Autophagy mod inactive, Insulin prom inh 66.7*, Insulin prom up 0.03 and L major viab -5.7.
For COc1ccc(NC(=O)/C(C#N)=C\c2ccc(N3CCOCC3)o2)cc1 the results were WT yeast gro inh 1.3, Autophagy mod inactive and L major viab -0.5.
For Cc1nn(Cc2c(Cl)cccc2Cl)c(C)c1NC(=O)c1cnn2c(C(F)F)cc(-c3ccccc3)nc12 the results were WT yeast gro inh 5.7, Autophagy mod inactive, Insulin prom up -0.8 and L major viab 66.8*.
`COc1ccc2oc(=Nc3cc(F)ccc3F)c(C(N)=O)cc2c1` gave WT yeast gro inh 2.2, Autophagy mod active, Insulin prom inh 21.4, Insulin prom up 0.18 and L major viab 58.8*.
CCOC(=O)C(=O)Nc1cc([N+](=O)[O-])ccc1C was read as WT yeast gro inh -15.2, Autophagy mod inactive, Insulin prom inh 0.0, Insulin prom up -0.63 and L major viab 32.5.
Screening CCOc1cccc(/C=N/Nc2ccc(S(=O)(=O)N(CC)CC)cn2)c1O returned WT yeast gro inh 5.2, Autophagy mod inactive, Insulin prom inh 6.7, Insulin prom up -0.33 and L major viab 81.6*.
For O=C(Nc1ccc(Cl)cn1)C1CCCN1S(=O)(=O)c1ccc(Cl)cc1 (stereo not given) the results were WT yeast gro inh 8.5, Autophagy mod inactive, Insulin prom up -0.02 and L major viab 52.6*.
`O=C(Nc1cccc(Cl)c1)NC1CC2CCC(C1)N2Cc1cccs1` (stereo not given) gave WT yeast gro inh -16.6, Autophagy mod inactive, Insulin prom up -0.01 and L major viab 9.5.
For Cc1cccc(OCCCC(=O)Nc2ccc(N(C)C)cc2)c1 the results were WT yeast gro inh -0.3, Autophagy mod inactive, Insulin prom inh -13.2, Insulin prom up 0.88 and L major viab 96.5*.
Cc1ccc(S(=O)(=O)N(C)C)cc1NC(=O)CSc1ncc(C(F)(F)F)cc1Cl was read as WT yeast gro inh 7.3, Autophagy mod inactive, Insulin prom inh 7.9, Insulin prom up -0.22 and L major viab 61.4*.
O=C(Nc1ccc(N2CCN(C(=O)c3ccccc3)CC2)cc1)c1ccc([N+](=O)[O-])o1 was read as WT yeast gro inh 29.0, Autophagy mod inactive and L major viab 100.5*.
`CC(=O)N1CCN(Cc2nc3cc(NC(=O)c4ccccc4)ccc3n2C)CC1` gave WT yeast gro inh -5.5, Autophagy mod inactive, Insulin prom inh 0.0, Insulin prom up 3.37* and L major viab -6.1.
For COc1ccc(S(=O)(=O)N2CC(O)C[C@H]2C(=O)OCC(=O)N2CCCCCC2)cc1 (stereo not given in full) the results were WT yeast gro inh 2.8, Autophagy mod inactive, Insulin prom up -0.03 and L major viab -3.5.
`O=C(CCC1N=C2c3ccccc3N=C(SCc3cccc(Cl)c3)N2C1=O)NCc1ccco1` (stereo not given) gave WT yeast gro inh 58.7*, Autophagy mod inactive, Insulin prom inh -33.3, Insulin prom up -0.68 and L major viab 29.1.
`COc1ccc(C2NC(=S)NC(C)=C2C(=O)Nc2ccccn2)cc1OC` (stereo not given) gave WT yeast gro inh 6.7, Autophagy mod active, Insulin prom up -0.64 and L major viab -5.4.
Screening CC(C)CNc1nc(SCC(=O)Nc2ccccc2)nc(N2CCOCC2)n1 returned WT yeast gro inh -22.3, Autophagy mod inactive, Insulin prom up -0.32 and L major viab 0.1.
`COc1ccccc1C(=O)N=Nc1c(O)[nH]c2ccc([N+](=O)[O-])cc12` gave WT yeast gro inh -1.1, Autophagy mod active, Insulin prom inh -111.1, Insulin prom up -0.61 and L major viab 25.3.
`CC1(C)NC(=O)N(CC(O)COC2CCCCC2)C1=O` (stereo not given) gave WT yeast gro inh -13.4, Autophagy mod inactive, Insulin prom inh 36.4, Insulin prom up 0.04 and L major viab -1.4.
Screening Cn1nc(C(=O)Nc2nc3ccccc3[nH]2)ccc1=O returned WT yeast gro inh 2.0, Autophagy mod inactive, Insulin prom inh 36.4, Insulin prom up 1.22 and L major viab -0.8.
O=C(Nc1ccc(Cc2ccncc2)cc1)C1CCC(N2C(=O)C3C4C=CC(C4)C3C2=O)CC1 (stereo not given) was read as WT yeast gro inh -22.9, Autophagy mod inactive, Insulin prom inh 42.0 and L major viab 62.3*.
For Cc1nc2ccc(NC(=O)Cc3ccccc3F)cc2s1 the results were WT yeast gro inh 39.2, Autophagy mod inactive, Insulin prom up 0.44 and L major viab 4.4.
`Cc1ccc(C)c(-n2c(-c3ccc(Br)cc3)csc2=NC(=O)c2ccccc2F)c1` gave Insulin prom up -0.82.
For CCOC(=O)C1(Cc2cccc(OC)c2)CCN(Cc2cccc(OC)c2OC)CC1 the results were WT yeast gro inh 9.8, Autophagy mod inactive, Insulin prom up -1.04 and L major viab 23.7.
For Cc1cc(NC(=O)c2cc(C(C)C)on2)nn1Cc1ccc(Cl)cc1 the results were WT yeast gro inh 33.6, Autophagy mod inactive, Insulin prom up 0.89 and L major viab 70.9*.
For COc1ccc([N+](=O)[O-])cc1/C=N/NC(=O)CNC(=O)c1cccc(F)c1 the results were WT yeast gro inh -22.8, Autophagy mod inactive, Insulin prom inh -13.3, Insulin prom up 0.71 and L major viab 97.9*.
Screening CCOc1ccc(CN2CCN(Cc3cc4ccccc4[nH]3)CC2CCO)cc1 (stereo not given) returned WT yeast gro inh 18.5, Autophagy mod inactive, Insulin prom inh -38.1, Insulin prom up 2.21 and L major viab 78.7*.
For O=C(CNC(=O)c1ccc(F)cc1)N/N=C/c1cc(Br)ccc1OCc1ccccc1 the results were WT yeast gro inh 16.8, Autophagy mod inactive, Insulin prom inh -18.5, Insulin prom up -0.32 and L major viab 95.7*.
CCn1c(=O)c(C(=O)CN2CCN(S(=O)(=O)c3cc(C)ccc3C)CC2)c(N)n(Cc2ccccc2)c1=O was read as WT yeast gro inh 27.7, Autophagy mod inactive, Insulin prom inh -36.7, Insulin prom up -0.45 and L major viab 64.7*.
